From the supplement of paper PMC7156485 come the findings set out here.
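Also: TDF denotes transformed human dermal fibroblasts of mesenchymal origin.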

This assay has as its system TDF. The experiment in a line: cell number relative to DMSO (% of DMSO); higher = more cells (less growth inhibition / toxicity). Particulars: concentration: 10 µM; 24 h. In a few lines:
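Compounds were applied at 10 µM for 24 h at 37 °C, in triplicate, to HCC1569 and TDF cells. The cells were then fixed and stained for H1.0, and nuclei were counterstained with DAPI. Nuclear H1.0 intensity or cell number is reported relative to the plate control as a percent, taking the median of replicates. Smoothing for positional effects was applied to HCC1569 values only.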
Consider `CCCCOC(=O)NS(=O)(=O)c1sc(CC(C)C)cc1-c1ccc(Cn2c(CC)nc3c(C)cc(C)nc32)cc1`, for which the cell number worked out at 106.
For the compound `CC(=O)SCC[N+](C)(C)C.[Cl-]` [Acetylthiocholine chloride], the cell number was 111.
With `O=C1Nc2ccc(Cl)cc2C1=Cc1cc(Cl)c(O)c(Cl)c1` [PKR Inhibitor, Negative Control], the cell number amounted to 98.8.
Then `C#CC1(O)CCC2C3CCC4=CC(=O)CCC4C3CCC21C` (stereo unspecified) [Norethindrone], with 91; and `O=NN(CCCl)C(=O)NC1CCCCC1` [Lomustine], with 85.
As for `CCCCCC(O)C=CC1C=CC(=O)C1CC=CCCCC(=O)O` (stereo unspecified) [Prostaglandin A2], the cell number turned out to be 110.
In the case of `COc1cc2c(cc1OC)-c1cc(=Nc3c(C)cc(C)cc3C)n(C)c(=O)n1CC2.Cl` [Trequinsin.HCl], the cell number was 107.
As for `Cn1c(=O)c2[nH]c(C3CCCC3)nc2n(C)c1=O` [8-Cyclopentyl-1,3-dimethylxanthine], the cell number came to 99.4.
On to `N[C@@H](CC(=O)O)C(=O)O` [L-Aspartic acid], for which the cell number stood at 108.
Compound `Nc1ncnc2c1C(=O)N(c1ccc(C3CCC(CC(=O)O)CC3)cc1)CCO2` (stereo unspecified) came in with a cell number of 95.7.
For the compound `Cc1c(C(=O)O)c(O)cc2c1C(=O)c1c(O)c(C3OC(CO)C(O)C(O)C3O)c(O)c(O)c1C2=O` (stereo unspecified) [Carminic acid], the cell number worked out at 107.
`CC(C)C(CO)Nc1nc(Nc2cc(N)cc(Cl)c2)c2ncn(C(C)C)c2n1` (stereo unspecified) [Aminopurvalanol A] yielded a cell number of 83.4.
Compound `Cl.NCc1c[nH]c(=S)n1[C@H]1CCc2c(F)cc(F)cc2C1` gave a cell number of 110.
Compound `CC(C(=O)O)c1ccc(-c2ccccc2)c(F)c1` (stereo unspecified) [Flurbiprofen] yielded a cell number of 101.
In the case of `C[C@]12CCC(=O)C=C1CC[C@@H]1[C@@H]2[C@@H](O)C[C@@]2(C)[C@H]1CC[C@]2(O)C(=O)COC(=O)CCC(=O)[O-].[Na+]` it was 99.8; in that of `Cc1ccc(-c2cc(C(F)(F)F)nn2-c2ccc(S(N)(=O)=O)cc2)cc1` [Celecoxib], 103; in that of `CN(C)NN=C1N=CN=C1C(N)=O` [Dacarbazine], 102.
`O=C(Nc1c(Cl)cncc1Cl)c1ccc(OC(F)F)c(OCC2CC2)c1` registered a cell number of 92.1.
The compound `O=S(=O)(O)C1CCNCC1` [Piperidine-4-sulphonic acid] showed a cell number of 101.
In turn, `CC(CSC(=O)c1ccccc1)C(=O)N1CC(Sc2ccccc2)CC1C(=O)[O-].CC(CSC(=O)c1ccccc1)C(=O)N1CC(Sc2ccccc2)CC1C(=O)[O-].[Ca+2]` (stereo unspecified) returned a cell number of 119.
For the compound `Nc1ccc(C(=O)Nc2cccc(-c3nc(N4CCOCC4)c4oc5ncccc5c4n3)c2)cn1` [PIKfyve Inhibitor], the cell number was 56.2.
Consider `CC(C)=CCC(OC(=O)C=C(C)C)C1=CC(=O)c2c(O)ccc(O)c2C1=O` (stereo not drawn) [Shikonin beta,beta-dimethylacrylate], for which the cell number was 83.5.
The compound `CCCCCC(O)C=CC=O` (racemic) came in with a cell number of 109.
As to `O=C1CCCC(=O)C1C(=O)c1ccc(C(F)(F)F)cc1[N+](=O)[O-]` [2-[2-nitro-4-(trifluoromethyl)benzoyl]-1,3-cyclohexanedione], the cell number amounted to 104.
In turn, `CS(=O)(=O)O.Cc1ccc(NC(=O)c2ccc(CN3CCN(C)CC3)cc2)cc1Nc1nccc(-c2cccnc2)n1` [Imatinib] yielded a cell number of 95.8.
Regarding `CCC(C)(C)c1ccc(CC(C)CN2CC(C)OC(C)C2)cc1` (stereo unspecified) [Amorolfine], the cell number is 98.9.
